From PubChem
DUX4 inh: blocks DUX4-driven transcriptional activation | AID 1224904 | activity change, negative = inhibition, % (no concentration beside the values) | 37,000 compounds, 0.8% hits | 293T-iDUX4 ZSCAN4-Gaussia luciferase reporter, 24 h; active compounds read low;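 active = mean inhibition of at least 10% in the main channel, exceeding the control channel by a set limit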;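 also: 0% = median of neutral control wells and -100% = median of positive control wells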
Active calls of the source: *. The entries come from a sample that favours hits as a whole.

For OC[C@H]1Nc2ccc(-c3cccc(F)c3)cc2[C@H]2[C@@H]1CCN2Cc1ccncc1 the results were DUX4 inh -19.5*.
CCNC(=O)[C@@H]1[C@@H](CO)[C@@H]2Cn3c(ccc(/C=C/c4ccccc4)c3=O)[C@H]1N2C(=O)C1CCCC1 was read as DUX4 inh -0.3.
`C[C@@H]1CN([C@@H](C)CO)C(=O)c2ccccc2-c2ccccc2CO[C@@H]1CN(C)Cc1cccc(F)c1` gave DUX4 inh 12.1.
Screening COc1ccc(CN2C[C@H](C)[C@H](OC)CN(C)C(=O)c3cc(NC(=O)C4CC4)ccc3OC[C@@H]2C)cc1 returned DUX4 inh -1.4.
CCN1[C@@H]2Cn3c(ccc(C4=CCCCC4)c3=O)[C@H]1[C@@H](C(=O)NCC(F)(F)F)[C@@H]2CO was read as DUX4 inh -3.8.
`O=C(C[C@H]1C[C@H]2c3cc(NC(=O)Nc4ccc(C(F)(F)F)cc4)ccc3O[C@H]2[C@H](CO)O1)NCc1ccc2c(c1)OCO2` gave DUX4 inh -5.6.
For CC(=O)N1CCCCN2[C@@H](CO)[C@H](c3ccc(C#Cc4ccccc4F)cc3)[C@@H]2C1 the results were DUX4 inh -9.9.
CN(C)C(=O)c1ccc(-c2ccc(C3[C@@H]4CN(S(=O)(=O)c5ccccc5F)C[C@H]3N4)cc2)cc1 (stereo partly drawn) was read as DUX4 inh 0.8.
C/C=C/c1cnc2c(c1)C(=O)N([C@H](C)CO)C[C@H](C)[C@@H](CN(C)S(=O)(=O)c1ccc(OC)cc1)O2 was read as DUX4 inh 0.4.
For CCC(=O)N1CC2(C1)[C@H](c1ccc(-c3ccccc3)cc1)[C@@H](CO)N2C(C)=O the results were DUX4 inh 4.9.
CCCN1C[C@@H](C)[C@@H](OC)CN(C)C(=O)c2ccc(NC(=O)c3ccc(F)cc3)cc2OC[C@H]1C was read as DUX4 inh 1.0.
For C[C@@H]1CCCCO[C@H](CN(C)Cc2ccc3c(c2)OCO3)[C@@H](C)CN([C@@H](C)CO)C(=O)c2cc(NC(=O)CCC(F)(F)F)ccc2O1 the results were DUX4 inh 1.9.
`CS(=O)(=O)N1[C@H](C#N)[C@H](c2ccc(-c3ccccc3F)cc2)[C@@H]1CO` gave DUX4 inh 1.1.
Screening COc1ccc2c3c([nH]c2c1)[C@H](CO)N(Cc1cccc(Cl)c1)CC31CN(C)C1 returned DUX4 inh -6.9.
`CO[C@H](CN(C)S(=O)(=O)c1ccccc1)[C@H](C)CN(Cc1ccccc1Cl)[C@@H](C)CO` gave DUX4 inh 1.5.
CC(C)CC#Cc1ccc([C@@H]2[C@@H](CO)N3CCCCN(S(=O)(=O)Cc4ccccc4)C[C@@H]23)cc1 was read as DUX4 inh -14.0*.
`CN1c2ccc(-c3cccc(F)c3)cc2[C@H]2[C@H](CCN2C(=O)c2ccncc2)[C@@H]1CO` gave DUX4 inh -0.9.
Screening O=C(Cc1ccccc1)N1CC(=O)N2[C@@H](CO)[C@H](c3ccc(C#CCc4ccccc4)cc3)[C@@H]2C1 returned DUX4 inh -0.2.
OC[C@@H]1[C@@H](c2ccc(C#CC3(O)CCCC3)cc2)[C@H]2CN(Cc3ccccc3F)CCCCN12 was read as DUX4 inh 7.3.
`CC(=O)N1CC[C@@H]2[C@@H](CO)Nc3ccc(-c4cccc(F)c4)cc3[C@@H]21` gave DUX4 inh 12.9.
`COC(=O)C[C@H]1CC[C@@H]2[C@H](COc3ccc(NC(=O)c4ccc(OC)cc4)cc3C(=O)N2C)O1` gave DUX4 inh -0.4.
For C[C@H](CO)N1C[C@H](C)[C@H](CN(C)Cc2cccc3c2OCCCO3)OCc2ccccc2-c2ccccc2C1=O the results were DUX4 inh -0.5.
`Cn1cnc(S(=O)(=O)N2CC[C@H]3[C@H](CO)Nc4ccc(-c5ccccc5F)cc4[C@H]32)c1` gave DUX4 inh 11.1.
COc1ccc2c3c(n(C)c2c1)[C@H](CO)N(C)CC31CN(C(=O)NC(C)C)C1 was read as DUX4 inh 5.5.
For C[C@@H]1CN([C@@H](C)CO)C(=O)c2cc(NC(=O)c3ccncc3)ccc2O[C@@H](C)CCCCO[C@@H]1CN(C)C(=O)Nc1cccc2ccccc12 the results were DUX4 inh 2.8.
Screening O=C(NC1CCCC1)N1CC2(C1)[C@@H](c1ccccc1)[C@@H](CO)N2CC1CC1 returned DUX4 inh 12.6.
Screening CC(C)NC(=O)N1CCCCN2[C@H](C1)[C@@H](c1ccc(C#Cc3ccccc3F)cc1)[C@@H]2CO returned DUX4 inh -46.8*.
C/C=C/c1ccc([C@H]2[C@@H](CO)N3CCCCN(C(=O)Nc4ccc(OC)cc4)C[C@H]23)cc1 was read as DUX4 inh -9.2.
Screening COC(=O)C[C@@H]1CC[C@H]2[C@H](COc3ccc(NC(=O)c4ccc(F)c(F)c4)cc3C(=O)N2C)O1 returned DUX4 inh 2.5.
For O=C(C[C@@H]1C[C@H]2c3cc(NC(=O)Nc4ccc(C(F)(F)F)cc4)ccc3O[C@H]2[C@H](CO)O1)NCCc1ccccc1 the results were DUX4 inh -47.4*.
Screening COCC#Cc1ccc([C@@H]2[C@H]3CN(S(=O)(=O)c4ccc(OC)cc4)CCCCN3[C@H]2CO)cc1 returned DUX4 inh -0.4.
Screening OC[C@@H]1[C@H](c2ccc(C#Cc3ccccc3)cc2)[C@@H]2CN(CC3CCOCC3)CCCCN12 returned DUX4 inh 8.1.
For COC(=O)C[C@@H]1C[C@@H]2c3cc(NC(=O)Nc4ccccc4)ccc3O[C@@H]2[C@@H](CO)O1 the results were DUX4 inh 0.3.
`COc1ccc2c3c([nH]c2c1)[C@H](CO)N(Cc1ccc(Cl)cc1)CC31CN(S(C)(=O)=O)C1` gave DUX4 inh -45.3*.
Screening CC(C)CC#Cc1ccc([C@@H]2[C@@H](CO)N3C(=O)CN(C(=O)Cc4ccccc4)C[C@H]23)cc1 returned DUX4 inh -0.6.
Screening O=C(c1ccncc1)N1CC2(C1)[C@H](c1ccccc1)[C@H](CO)N2CC1CC1 returned DUX4 inh 11.7.
For COc1ccc(CN2CC3(C2)CN(C(=O)Nc2ccc(F)cc2)[C@@H](CO)c2[nH]c4cc(OC)ccc4c23)cc1 the results were DUX4 inh -39.3*.
COC(=O)[C@@H]1[C@@H](CO)[C@@H]2Cn3c(ccc(-c4cccc(OC)c4)c3=O)[C@@H]2N1Cc1nccs1 was read as DUX4 inh -6.0.
CC(=O)Nc1ccc2c(c1)C(=O)N(C)[C@H]1CC[C@H](CC(=O)NCc3ccc(Cl)cc3)O[C@@H]1CO2 was read as DUX4 inh -2.0.
Screening O=C(Cc1ccncc1)N1CC[C@@H]2[C@H](CO)Nc3ccc(-c4ccccc4F)cc3[C@@H]21 returned DUX4 inh -48.0*.
For C[C@H](NC(=O)C[C@@H]1C[C@H]2c3cc(NC(=O)Nc4ccc(C(F)(F)F)cc4)ccc3O[C@H]2[C@H](CO)O1)c1ccccc1 the results were DUX4 inh -13.9*.
For Cc1ccccc1-c1ccc(C2[C@H]3CNC[C@@H]2N3Cc2ccccn2)cc1 (stereo partly drawn) the results were DUX4 inh 17.9.
Screening O=C(c1cccc(F)c1)N1CC[C@@H]2[C@H](CO)Nc3ccc(-c4ccccc4F)cc3[C@@H]21 returned DUX4 inh -31.8*.
O=C(C[C@@H]1C[C@H]2c3cc(NC(=O)CC4CC4)ccc3O[C@H]2[C@H](CO)O1)NCc1ccccn1 was read as DUX4 inh 0.7.
Screening O=C(NCC1CCCCC1)[C@H]1[C@H](CO)[C@H]2Cn3c(cccc3=O)[C@@H]1N2C(=O)c1cccnc1 returned DUX4 inh 1.5.
COc1ccc(S(=O)(=O)N2CCCCN3[C@H](C2)[C@H](c2ccc(C#CC(C)C)cc2)[C@@H]3CO)cc1 was read as DUX4 inh 8.2.
